Source: PubChem BioAssay AID2094 (Broad Institute, 2009)
Screen size: about 300,000 compounds; about 1,200 (0.4%) were called active. Many of the other results were omitted from the sample, so actives are more common in it than they were. Unmarked numbers belong to inactive results. Cut-off read from the data, not from the text of the source: active = activity change below about -75% (passing the limit was not always enough); inconclusive = no clear call, values can overlap the other calls.

Test: modulation of AI-2 quorum-sensing luminescence – JMH597 strain, luminescence/OD600 ratio, primary screen (AID 2094);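 note: luminescence divided by OD600 gain over 9 h not by final OD600 alone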
Conditions: Vibrio harveyi JMH597 AI-2 luminescence/OD600 ratio, 9 h; at 7.5 µM; stronger effect = lower value; 0 = neutral-control median; strain lacks LuxN and CqsS sensors

Structure (SMILES)	activity change
COCC1CCN(C(=O)c2ccc3oc(Cc4ccccc4)nc3c2)C1 (stereo unspecified)	0.814%
CCC(C)N(C(=O)COC(=O)C1C(C(=O)OC)=C(C)NC(C)=C1C(=O)OC)C1CCS(=O)(=O)C1 (stereo unspecified)	18.1%
COc1ccc(C(=O)NCc2nnc(SCC(=O)NC3=NCCS3)n2C)cc1	-5.32%
Cc1ccc(Cc2nc(-c3cccc(C)c3)no2)cc1	-81.8% (active)
CN(C)c1ccc(/C=C/C(=O)c2ccc(O)cc2)cc1[N+](=O)[O-]	-93% (active)
CC(=O)Nc1ccc(NC(=O)COc2ncnc3ccccc23)cc1	-8.91%
CCCCCc1ccc(-c2cn(Cc3ccc4ccccc4c3)nn2)cc1	6.86%
CN(C)c1ccc(/C=C/C(=O)c2ccc(C(C)(C)C)cc2)cc1[N+](=O)[O-]	19.9%
Cc1cccc(N2CCN(S(=O)(=O)c3ccc(-c4cc(C)no4)s3)CC2C)c1 (stereo unspecified)	7.14%
Cc1ccc(NC(=O)C2CCN(S(=O)(=O)c3ccc4c(c3)NC(=O)CO4)CC2)cc1C	-2.55%
Cc1cccc(-c2noc(-c3ccc(F)cc3)n2)c1	2.4%
COc1ccc(/C(N)=N/OC(=O)Cc2ccccc2)cc1	-87.5% (active)
CCOc1ccc(S(=O)(=O)Nc2ccncc2)c(C)c1C	21.3%
Oc1ccc(-c2cccc(-c3ccc(O)cc3)c2)cc1	-10.9%
COc1ccc(NC(=O)CSCc2ccc([N+](=O)[O-])cc2)cc1OC	3.16%
O=C(Cn1cnc2ccccc2c1=O)Nc1cccc(S(=O)(=O)N2CCCCC2)c1	-81.4% (active)
O=C(NCc1cccc(CNC(=O)Nc2cccc(O)c2)c1)Nc1cccc(O)c1	3.61%
CN(Cc1cccnc1)C(=O)c1cc(COc2ccc3ncccc3c2)on1	38.5%
O=C(NCc1cccs1)C1CCN(S(=O)(=O)c2ccc(Cl)cc2)CC1	14.4%
CC(C)(C)c1cc(C(=O)N/N=C/c2ccc([N+](=O)[O-])s2)n[nH]1	16.7%
O=C(Nc1ccc(O)cc1)c1ccc(NC(=O)c2ccco2)cc1	7.66%

Structure (SMILES)	activity change
O=C(/C=C/c1ccc(Cl)c([N+](=O)[O-])c1)c1ccc(O)cc1	-37.5%
O=C(CC1SCCNC1=O)Nc1ccc(Cl)cc1 (stereo unspecified)	-15%
CCOC(=O)c1sc(NC(=O)c2sc(C)nc2C)nc1C	1.24%
CN(C)S(=O)(=O)c1ccc(NC(=O)N2CCOCC2)cc1	11.7%
CN(C(=O)CN1C(=O)S/C(=C\c2ccccc2F)C1=O)C1CCS(=O)(=O)C1 (stereo unspecified)	34.2%
O=C(Nc1nnc(C2COc3ccccc3O2)o1)c1ccc(F)cc1 (stereo unspecified)	-225% (active)
C=CCO/N=C/C1=C(O)C(C(=O)OC)C(C)(C)CC1=O (stereo unspecified)	9.19%
Cc1cc(C(=O)OCC(=O)Nc2ccc(F)c(F)c2)c(C)o1	-93.5% (active)
COC(=O)c1ccc(SCc2ccccc2)nc1	-80.3% (active)
Cc1ccc(CCCOC(=O)C[N+]2(C)CCCCC2)cc1	20.1%
O=C(CCNS(=O)(=O)c1ccc(Br)s1)NCc1ccccc1Cl	32.2%
CC(C)(C)c1ccc(Oc2ccc(N)cc2)cc1	-23.7%
CC(C)C(C)NC(=O)COc1ncnc2ccccc12 (stereo unspecified)	19.9%
Cc1cccnc1CC(C)NC(=O)c1cc(COc2cncc(Cl)c2)on1 (stereo unspecified)	10.5%
CCCCCc1ccc(-c2ccc(OCC)cc2)nc1	-0.256%
Cc1ccccc1NC(=O)CCOc1ccccc1	-83.3% (active)
Cc1nc(CN2CCN(C(=O)CCc3nnc(Cc4c[nH]c5ccccc45)o3)CC2)cs1	18%
O=C1/C(=C/c2ccc3c(c2)OCO3)Oc2cc(OCC(=O)N3CC(O)C[C@H]3C(=O)O)ccc21 (stereo partly specified)	29%
OC(CN=c1sc2ccccc2n1CC(O)COc1ccccc1)COc1ccccc1 (stereo unspecified)	4.84%
Cc1cc(C)c(C(N)=O)c(Cl)n1	-0.00035%
O=C(O)/C=C/c1ccc2c(c1)OCCO2	6.59%

Structure (SMILES)	activity change
O=C(/C=C/c1ccc([N+](=O)[O-])o1)NNC(=O)c1ccc(F)cc1	-90.7% (active)
CCN1C(=NCCc2cccnc2)N[C@@H](c2ccccc2)C(C(=O)OC)=C1C	8.09%
C/C=C/C(=O)OCc1csc(CC(=O)Nc2ccccc2C)n1	48.5%
Cc1ccc(OCc2cc(C(=O)N(C)CCn3ccnc3C)no2)cc1C	14.9%
C=CCNC(=S)N/N=C/c1ccc(OCc2ccccc2)cc1	16.4%
Cc1ccc(Oc2cnn(-c3ccccc3)c(=O)c2Br)cc1	-95.8% (active)
Cc1cc(-c2ccccc2)nc(N2CCC(C(=O)NC34CC5CC(CC(C5)C3)C4)CC2)n1	31.5%
CC1=CC=CC2=N/C(=N\S(=O)(=O)c3ccc(F)cc3F)c3ccccc3CN12	21.6%
COc1cccc(CNC(=O)CCCC(=O)Nc2cccc([N+](=O)[O-])c2)c1	33.3%
CCCOCC(O)CC(CC)C(=O)NNC(=S)Nc1ccccc1 (stereo unspecified)	0.623%
CCCC1NC(=O)NC(C)=C1C(=O)OCC (stereo unspecified)	2.55%
CSCCC(NC(=O)c1ccco1)C(=O)Nc1cc(C)ccn1 (stereo unspecified)	30%
Oc1ccc2ccc3cccc[n+]3c2c1	42.1%
COC(=O)/C=C\C(=O)Nc1cccc([N+](=O)[O-])c1	-88.2% (active)
COc1ccc(C(=O)NC(=S)NNC(=O)c2c(-c3ccccc3)noc2C)cc1	26.1%
CCSc1nsc(NC(=O)Nc2ccccc2OC)n1	11.5%
Cn1nccc1C(=O)N1CCCC(C(=O)c2ccc(Oc3ccccc3)cc2)C1 (stereo unspecified)	-2.94%
CCCCCc1ccc(-c2ccc(C(=O)O)cc2)nc1	-76% (active)
COc1ccc2ccccc2c1/C=N/NC(=O)c1cc(C)[nH]n1	11.2%
